For experiment [1], the system named is Plasmodium falciparum Sir2 (PF13_0152, Sir2A). Nature of the experiment: Plasmodium falciparum Sir2A binding compounds – biochemical, small-molecule microarray, 635 nm fluorescence, primary screen (AID 1098).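 Also: score merges spot fluorescence intensity with its signal-to-noise ratio.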 The conditions noted are these: fluorescence 635 nm, higher = more signal.
Experiment [2] is described as follows: probe aDKK1 binding to arrayed compounds – biochemical, biotinylated probe, 635/667 nm fluorescence, primary screen (AID 1099).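 Also: score merges 667nm spot fluorescence with signal to noise across triplicate slides.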 To be noted: small-molecule microarray, higher = more signal.
Experiment [3] is described as follows: probe aCHRDL2 binding to arrayed compounds – biochemical, biotinylated probe, 635/667 nm fluorescence, primary screen (AID 1100). To be noted: small-molecule microarray, higher = more signal.
Experiment [4] in a line: change in splice reporter luminescence, either direction, cell-based, HEK293, spliceosome inhibition project, primary screen (AID 1101).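 Also: HEK293 cells carrying a splicing-competent luciferase reporter gene; test concentration not given here.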 The conditions noted are these: HEK293 splicing luciferase reporter, 24 h, higher = more signal, called active from +8 up or from −8 down. (In a reporter assay the amount or activity of a reporter protein is the signal.)
The target of experiment [5] is Fibroblast growth factor 10 (Homo sapiens) (UniProt O15520). Nature of the experiment: compounds binding fibroblast growth factor 10 – biochemical, small-molecule microarray, 635 nm fluorescence, primary screen (AID 1102). To be noted: FGF10 binding, fluorescence 635 nm, higher = more signal.
Chain of Fibroblast growth factor 10 (Homo sapiens) (O15520 whole entry, looked up): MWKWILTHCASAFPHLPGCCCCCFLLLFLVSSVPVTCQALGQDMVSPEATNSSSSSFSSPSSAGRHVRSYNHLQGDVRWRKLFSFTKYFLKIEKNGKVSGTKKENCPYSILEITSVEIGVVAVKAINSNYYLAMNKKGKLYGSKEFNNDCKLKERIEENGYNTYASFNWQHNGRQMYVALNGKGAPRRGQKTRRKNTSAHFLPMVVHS
Experiment [6] has as its system glycogen synthase kinase-3 (GSK3A per assay name; protocol says GSK3B). In words: compounds binding glycogen synthase kinase-3 – biochemical, small-molecule microarray, 635 nm fluorescence, GSK3A, primary screen (AID 1103). Also: the record names both GSK3A and GSK3B. The conditions noted are these: fluorescence 635 nm, higher = more signal.
The target in experiment [7] is Epidermal growth factor receptor (Homo sapiens) (UniProt P00533). In words: compounds binding epidermal growth factor receptor – biochemical, small-molecule microarray, 635 nm fluorescence, primary screen (AID 1104).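 Also: score merges 667 nm emission intensity with spot signal to noise over triplicate slides.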 To be noted: EGFR binding, higher = more signal.
Chain of Epidermal growth factor receptor (Homo sapiens) (P00533 whole entry, looked up): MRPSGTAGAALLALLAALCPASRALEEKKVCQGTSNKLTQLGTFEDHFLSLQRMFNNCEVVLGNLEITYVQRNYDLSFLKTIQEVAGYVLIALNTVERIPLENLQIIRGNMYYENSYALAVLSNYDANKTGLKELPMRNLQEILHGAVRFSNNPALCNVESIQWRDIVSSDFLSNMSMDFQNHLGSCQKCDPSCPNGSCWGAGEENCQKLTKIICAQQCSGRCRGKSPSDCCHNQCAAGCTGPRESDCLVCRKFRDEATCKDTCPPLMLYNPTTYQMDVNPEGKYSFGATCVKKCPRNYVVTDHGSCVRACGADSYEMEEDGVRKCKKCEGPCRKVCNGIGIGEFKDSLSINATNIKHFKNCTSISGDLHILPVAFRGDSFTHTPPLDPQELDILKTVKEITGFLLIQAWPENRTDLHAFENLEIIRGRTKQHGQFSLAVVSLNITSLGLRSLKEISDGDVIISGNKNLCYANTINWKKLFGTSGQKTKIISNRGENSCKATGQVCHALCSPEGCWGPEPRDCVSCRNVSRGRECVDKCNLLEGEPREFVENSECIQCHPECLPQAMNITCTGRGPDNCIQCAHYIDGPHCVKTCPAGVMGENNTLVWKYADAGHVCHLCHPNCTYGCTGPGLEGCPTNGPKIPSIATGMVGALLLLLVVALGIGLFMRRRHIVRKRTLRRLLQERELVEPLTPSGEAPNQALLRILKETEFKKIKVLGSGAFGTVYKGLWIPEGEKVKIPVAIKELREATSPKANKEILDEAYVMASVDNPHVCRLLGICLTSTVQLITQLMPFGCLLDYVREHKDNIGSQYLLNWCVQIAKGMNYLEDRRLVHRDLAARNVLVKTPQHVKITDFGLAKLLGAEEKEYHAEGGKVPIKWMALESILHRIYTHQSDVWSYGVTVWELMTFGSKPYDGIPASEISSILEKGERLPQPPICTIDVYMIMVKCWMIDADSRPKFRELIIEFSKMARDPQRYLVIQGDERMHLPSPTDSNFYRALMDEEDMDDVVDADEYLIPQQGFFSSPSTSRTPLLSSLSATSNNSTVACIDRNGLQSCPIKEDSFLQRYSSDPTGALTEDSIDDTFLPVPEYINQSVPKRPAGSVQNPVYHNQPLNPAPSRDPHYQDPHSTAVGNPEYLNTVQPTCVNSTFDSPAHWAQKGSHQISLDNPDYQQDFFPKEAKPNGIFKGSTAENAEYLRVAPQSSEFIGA
Experiment [8] concerns the target Follistatin-related protein 3 (Homo sapiens) (UniProt O95633). In words: compounds binding follistatin-related protein 3 – biochemical, small-molecule microarray, 635 nm fluorescence, primary screen (AID 1105).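 Also: score merges emission near 667 nm and signal to noise per printed spot across three slides.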 To be noted: FSTL3 binding, higher = more signal.
The target of experiment [9] is Dickkopf-related protein 1 (Homo sapiens) (UniProt O94907). Nature of the experiment: small molecules binding DKK1 protein – biochemical, small-molecule microarray, 635 nm fluorescence scan, primary screen (AID 1106).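 Also: score merges emission near 667 nm with signal to noise over three replicate slides.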 To be noted: higher = more signal.
Chain of Dickkopf-related protein 1 (Homo sapiens) (O94907 whole entry, looked up): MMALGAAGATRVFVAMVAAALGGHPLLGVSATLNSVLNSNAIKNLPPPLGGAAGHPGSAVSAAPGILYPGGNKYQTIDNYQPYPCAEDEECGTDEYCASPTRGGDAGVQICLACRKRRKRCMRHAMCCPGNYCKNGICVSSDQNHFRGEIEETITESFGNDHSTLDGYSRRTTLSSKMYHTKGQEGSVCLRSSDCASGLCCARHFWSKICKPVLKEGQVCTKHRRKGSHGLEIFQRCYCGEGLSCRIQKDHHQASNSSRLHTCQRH
The test system of experiment [10] is Inhibin beta A chain (activin A). Nature of the experiment: small molecules binding activin A – biochemical, small-molecule microarray, 635 nm fluorescence scan, primary screen (AID 1107).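 Also: mouse activin A protein probed at 4.33 µg/mL on printed slides; score merges bound-protein fluorescence near 667 nm with spot signal-to-noise.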 To be noted: INHBA, higher = more signal.
Experiment [11] concerns Human papillomavirus type 1a protein E7 (residues 44-93). In words: small molecules binding HPV E7 44-93 – biochemical, small-molecule microarray, residues 44-93, 635 nm fluorescence, primary screen (AID 1108).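 Also: E7 fragment applied at 1 µg/mL in TBST for 1 h at 4 C; score combines spot fluorescence with its signal to noise ratio.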 To be noted: fluorescence 635 nm, higher = more signal.
Experiment [12] in a line: hepatitis C replication reporter changes, two-sided – Huh7 cells, luciferase reporter, HCV replication inhibitor project, primary screen (AID 1109).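 Also: huh7 hepatoma cells harbouring a luciferase neomycin HCV replicon reporter; luciferase luminescence as measure of HCV replicon replication; test concentration not given here.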 To be noted: Huh7 HCV replicon luciferase reporter, 48 h; higher = more signal.
The target in experiment [13] is Left-right determination factor 2 (Homo sapiens) (UniProt O00292). Nature of the experiment: small molecules binding LEFTY2 protein – biochemical, small-molecule microarray, 635 nm fluorescence scan, primary screen (AID 1110). To be noted: higher = more signal.
Chain of Left-right determination factor 2 (Homo sapiens) (O00292 whole entry, looked up): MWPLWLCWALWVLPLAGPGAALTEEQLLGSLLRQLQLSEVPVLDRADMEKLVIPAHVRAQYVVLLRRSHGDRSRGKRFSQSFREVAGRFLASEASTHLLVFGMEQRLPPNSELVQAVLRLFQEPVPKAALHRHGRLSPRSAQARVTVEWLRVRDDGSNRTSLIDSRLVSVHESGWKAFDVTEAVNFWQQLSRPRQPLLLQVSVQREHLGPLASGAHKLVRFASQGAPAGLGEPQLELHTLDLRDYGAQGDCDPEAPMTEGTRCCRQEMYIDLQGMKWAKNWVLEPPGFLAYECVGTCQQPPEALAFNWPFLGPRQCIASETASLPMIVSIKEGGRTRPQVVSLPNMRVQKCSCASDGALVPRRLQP
The target of experiment [14] is Calmodulin-1 (Homo sapiens) (UniProt P0DP23). Nature of the experiment: small molecules binding calmodulin-1 with EGTA – biochemical, small-molecule microarray, Cy5-labelled CALM1, profiling panel (AID 1111).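 Also: labelled calmodulin applied in Tris saline Tween buffer holding calcium plus EGTA and DTT.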 The conditions noted are these: Cy5-CALM1 binding fluorescence, higher = more signal.
Experiment [15] has the same target. In words: small molecules binding Ca-loaded calmodulin-1 – biochemical, small-molecule microarray, Cy5-labelled CALM1, plus calcium, artefact control for SMM control-protein annotation, profiling panel (AID 1112).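 Also: score merges spot fluorescence with signal to noise from triplicate slides.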 The conditions noted are these: Cy5-CALM1 binding fluorescence, higher = more signal.
A short description of experiment [16]: probe aWnt5a binding to arrayed compounds – biochemical, biotinylated probe, 635/667 nm fluorescence, primary screen (AID 1113).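 Also: score merges 667 nm fluorescence intensity with signal-to-noise per printed feature.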 The conditions noted are these: small-molecule microarray, higher = more signal.
Experiment [17] in a line: probe aShh binding to arrayed compounds – biochemical, biotinylated probe, 635/667 nm fluorescence, primary screen (AID 1114).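 Also: probe is biotin-labelled aShh protein from a stem cell growth factor screen; measures binding of labelled protein to compounds printed on the slide; score merges feature fluorescence at 667 nm with signal-to-noise.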 The conditions noted are these: small-molecule microarray, higher = more signal.
Experiment [18] can be described thus: probe aNog binding to arrayed compounds – biochemical, biotinylated probe, 635/667 nm fluorescence, primary screen (AID 1115).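 Also: probe is biotinylated aNog protein used at 0.15 µg/mL for 1 h at 4 C; z-score combines 667 nm fluorescence of each spot with its signal to noise.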 The conditions noted are these: small-molecule microarray, higher = more signal.
Experiment [19] has as its target Torsin-1A-interacting protein 1 (Homo sapiens) (UniProt Q5JTV8). Nature of the experiment: compound microarray binding of lysate hLAP1 – cell lysate, small-molecule microarray, COS7 lysate, 635/667 nm fluorescence, primary screen (AID 1116). The conditions noted are these: 635 nm fluorescence, higher = more signal.
In experiment [20] the target is Alpha-bungarotoxin (Bungarus multicinctus) (UniProt P60615). Nature of the experiment: compounds binding labelled alpha-BTX control protein – biochemical, small-molecule microarray, Alexa647 label, 635/667 nm fluorescence, artefact control for SMM control protein annotation, profiling panel (AID 1117). The conditions noted are these: alpha-BTX-A647 binding fluorescence, higher = more signal.
Chain of Alpha-bungarotoxin (Bungarus multicinctus) (P60615 whole entry, looked up): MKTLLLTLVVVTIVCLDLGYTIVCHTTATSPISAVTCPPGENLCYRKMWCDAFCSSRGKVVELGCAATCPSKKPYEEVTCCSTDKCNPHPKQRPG

Molecules are shown by their SMILES. Calls of active or inactive are those of the source.

Chain of Torsin-1A-interacting protein 1 (Homo sapiens) (Q5JTV8 whole entry, looked up): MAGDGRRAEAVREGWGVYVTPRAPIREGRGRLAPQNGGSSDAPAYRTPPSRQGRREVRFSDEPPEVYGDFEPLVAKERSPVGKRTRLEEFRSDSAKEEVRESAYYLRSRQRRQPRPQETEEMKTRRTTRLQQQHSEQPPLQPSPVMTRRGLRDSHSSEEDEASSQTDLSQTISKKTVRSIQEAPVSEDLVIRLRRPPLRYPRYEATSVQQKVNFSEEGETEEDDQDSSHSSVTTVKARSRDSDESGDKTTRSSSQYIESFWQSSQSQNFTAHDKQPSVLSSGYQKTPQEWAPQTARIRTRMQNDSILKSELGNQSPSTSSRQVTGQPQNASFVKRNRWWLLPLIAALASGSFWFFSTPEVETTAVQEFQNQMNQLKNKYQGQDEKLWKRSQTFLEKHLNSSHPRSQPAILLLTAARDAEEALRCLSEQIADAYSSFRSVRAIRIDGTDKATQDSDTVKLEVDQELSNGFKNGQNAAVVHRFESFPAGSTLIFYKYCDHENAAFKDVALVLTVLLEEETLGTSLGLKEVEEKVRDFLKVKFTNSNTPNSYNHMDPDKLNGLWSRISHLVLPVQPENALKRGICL
Chain of Follistatin-related protein 3 (Homo sapiens) (O95633 whole entry, looked up): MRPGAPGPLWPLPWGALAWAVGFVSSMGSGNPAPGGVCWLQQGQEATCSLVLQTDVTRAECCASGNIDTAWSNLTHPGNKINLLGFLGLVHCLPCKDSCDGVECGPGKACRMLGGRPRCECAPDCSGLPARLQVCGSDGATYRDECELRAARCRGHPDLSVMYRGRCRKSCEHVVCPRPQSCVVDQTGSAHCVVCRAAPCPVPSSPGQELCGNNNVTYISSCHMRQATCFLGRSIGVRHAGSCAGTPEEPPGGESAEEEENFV

For `CC(=O)OC[C@H]1O[C@H](CC=NOC[C@@H](C)[C@H](OCc2ccccc2)C(C)C)C=C[C@@H]1OC(C)=O`, the composite z-score in experiment [1] was -0.15; in experiment [2] it was -0.262; in [3], -0.478; in [5], -0.17; in [6] it was 0.1; in [7] it was 0.0284. Also, the composite z-score in experiment [8] was 0.523; in experiment [9], 0.169; in [10], -0.0543; in [11] it was 0.16; in experiment [13], 0.455; in [14], -0.47. In addition, the composite z-score in experiment [15] is -0.499; in experiment [16] it was 0.0437; in experiment [17], -0.186; in experiment [18], -0.526; in experiment [19], -0.698; in experiment [20] it was -0.164. Further, the z-score is 0.955 (inactive) in [4] and -0.854 in experiment [12].

On to `O=C1C2=CC[C@H]3C(=O)N(Cc4ccc5c(c4)OCO5)C(=O)[C@H]3[C@H]2[C@H](O)[C@@H]2O[C@H]12`, for which the composite z-score in experiment [1] is 0.557; in experiment [2] it was -0.141; in experiment [3], -0.51; in experiment [5], 0.385; in experiment [6], 0.526; in [7] it was 0.65. In addition, the composite z-score in [8] was 0.459; in experiment [9], 0.347; in experiment [10], 0.29; in experiment [11] it was 0.631; in [13], 0.341; in experiment [14], -0.306. Besides, the composite z-score in experiment [15] was -0.502; in [16], -0.0495; in experiment [17], -0.346; in experiment [18] it was -0.0381; in [19], 0.442; in experiment [20] it was 0.251. In addition, the z-score in experiment [4] was 0.867 (inactive); in [12] it was -0.43.

Regarding `C[C@@H]1C=CCC(=O)OC[C@H](C)C(=O)OC[C@H]2O[C@H]1C=C[C@H]2O`, the composite z-score was 0.128 in [1]; -0.439 in experiment [2]; -0.833 in experiment [3]; 0.678 in experiment [5]; 0.387 in experiment [6]; 0.339 in experiment [7]. The composite z-score in experiment [8] was 0.808; in experiment [9], 0.545; in experiment [10], -0.181; in [11], 0.0717; in [13] it was 0.71; in experiment [14] it was -0.239. The composite z-score in experiment [15] was -1.16; in [16], -0.228; in [17], -0.0793; in experiment [18], -0.278; in experiment [19], -0.0644; in experiment [20] it was -0.108. Moreover, the z-score in experiment [4] was 1.17 (inactive); in [12], -2.33.

With `Cc1cc2c(nc1C)CCCN2CC(O)CN1CCN(C)CC1` (stereo not given), the composite z-score amounted to 0.478 in experiment [1]; 0.859 in experiment [2]; 0.337 in experiment [3]; 0.721 in [5]; 0.132 in [6]; 0.752 in experiment [7]. Besides, the composite z-score in experiment [8] was 0.79; in experiment [9], 1.02; in [10] it was -1.07; in experiment [11], 0.329; in [13], 0.625; in [14], -0.441. Besides, the composite z-score was -0.482 in [15]; 0.212 in [16]; 0.116 in experiment [17]; -0.23 in experiment [18]; 0.395 in experiment [19]; 0.908 in [20]. Moreover, the z-score in experiment [4] is 0.154 (inactive); in experiment [12], -0.162.

`CCN1C(=O)[C@H]2[C@H]3[C@H](O)[C@H](O)CC(=NOCc4ccccc4)[C@@H]3CC[C@H]2C1=O`: the composite z-score was 0.119 in experiment [1]; 0.214 in experiment [2]; -0.585 in experiment [3]; 0.302 in experiment [5]; 0.478 in experiment [6]; 0.33 in experiment [7]. Further, the composite z-score in experiment [8] was determined as 0.51; in experiment [9] it was 0.267; in experiment [10], 0.383; in experiment [11], 0.515; in experiment [13], 0.609; in experiment [14], 0.36. The composite z-score in experiment [15] was -0.467; in experiment [16], -0.0819; in experiment [17], -0.349; in [18] it was -0.551; in experiment [19], 0.138; in experiment [20], 0.29. In addition, the results for the z-score in experiment [4] and in experiment [12] were -1.02 (inactive) and -0.0462, respectively.

Consider `CCOC(=O)C[C@H]1[C@H](OC(=O)c2ccc(C(=O)c3ccccc3)cc2)[C@@H](NC(=O)c2ccc(-c3ccccc3)cc2)c2cc(OCCCO)ccc2N1C(=O)c1ccc2ccccc2n1`, for which the composite z-score in experiment [1] was 1.02; in experiment [2], -0.301; in experiment [3], -0.432; in experiment [5] it was 1.29; in experiment [6], 0.838; in experiment [7], 0.519. The composite z-score in experiment [8] was 0.775; in experiment [9] it was 0.606; in [10] it was 0.23; in experiment [11], 1.07; in experiment [13] it was 0.757; in experiment [14] it was -0.299. Also, the composite z-score in experiment [15] was -0.766; in experiment [16] it was 0.0835; in experiment [17] it was -0.317; in experiment [18], -0.621; in [19], 0.249; in experiment [20], 0.774. Further, the z-score was -0.784 (inactive) in [4] and -0.91 in [12].

Source of the values: PubChem BioAssay.
